High-throughput results as filed in PubChem.
KDM5B inh – KDM5B demethylase inhibition. Q9UGL1. KDM5B demethylase, FDH-coupled NADH fluorescence (FDH is formaldehyde dehydrogenase). Potency, µM (titrated, usually from 57.7 µM), actives largely listed as inhibitors. 220,000 compounds, 2.6% hits. AID 1347165; active = well fitted inhibition curve with a large enough effect; also: nearly all actives have a fitted effect of over 70% in size
Target sequence (Q9UGL1 whole entry, looked up): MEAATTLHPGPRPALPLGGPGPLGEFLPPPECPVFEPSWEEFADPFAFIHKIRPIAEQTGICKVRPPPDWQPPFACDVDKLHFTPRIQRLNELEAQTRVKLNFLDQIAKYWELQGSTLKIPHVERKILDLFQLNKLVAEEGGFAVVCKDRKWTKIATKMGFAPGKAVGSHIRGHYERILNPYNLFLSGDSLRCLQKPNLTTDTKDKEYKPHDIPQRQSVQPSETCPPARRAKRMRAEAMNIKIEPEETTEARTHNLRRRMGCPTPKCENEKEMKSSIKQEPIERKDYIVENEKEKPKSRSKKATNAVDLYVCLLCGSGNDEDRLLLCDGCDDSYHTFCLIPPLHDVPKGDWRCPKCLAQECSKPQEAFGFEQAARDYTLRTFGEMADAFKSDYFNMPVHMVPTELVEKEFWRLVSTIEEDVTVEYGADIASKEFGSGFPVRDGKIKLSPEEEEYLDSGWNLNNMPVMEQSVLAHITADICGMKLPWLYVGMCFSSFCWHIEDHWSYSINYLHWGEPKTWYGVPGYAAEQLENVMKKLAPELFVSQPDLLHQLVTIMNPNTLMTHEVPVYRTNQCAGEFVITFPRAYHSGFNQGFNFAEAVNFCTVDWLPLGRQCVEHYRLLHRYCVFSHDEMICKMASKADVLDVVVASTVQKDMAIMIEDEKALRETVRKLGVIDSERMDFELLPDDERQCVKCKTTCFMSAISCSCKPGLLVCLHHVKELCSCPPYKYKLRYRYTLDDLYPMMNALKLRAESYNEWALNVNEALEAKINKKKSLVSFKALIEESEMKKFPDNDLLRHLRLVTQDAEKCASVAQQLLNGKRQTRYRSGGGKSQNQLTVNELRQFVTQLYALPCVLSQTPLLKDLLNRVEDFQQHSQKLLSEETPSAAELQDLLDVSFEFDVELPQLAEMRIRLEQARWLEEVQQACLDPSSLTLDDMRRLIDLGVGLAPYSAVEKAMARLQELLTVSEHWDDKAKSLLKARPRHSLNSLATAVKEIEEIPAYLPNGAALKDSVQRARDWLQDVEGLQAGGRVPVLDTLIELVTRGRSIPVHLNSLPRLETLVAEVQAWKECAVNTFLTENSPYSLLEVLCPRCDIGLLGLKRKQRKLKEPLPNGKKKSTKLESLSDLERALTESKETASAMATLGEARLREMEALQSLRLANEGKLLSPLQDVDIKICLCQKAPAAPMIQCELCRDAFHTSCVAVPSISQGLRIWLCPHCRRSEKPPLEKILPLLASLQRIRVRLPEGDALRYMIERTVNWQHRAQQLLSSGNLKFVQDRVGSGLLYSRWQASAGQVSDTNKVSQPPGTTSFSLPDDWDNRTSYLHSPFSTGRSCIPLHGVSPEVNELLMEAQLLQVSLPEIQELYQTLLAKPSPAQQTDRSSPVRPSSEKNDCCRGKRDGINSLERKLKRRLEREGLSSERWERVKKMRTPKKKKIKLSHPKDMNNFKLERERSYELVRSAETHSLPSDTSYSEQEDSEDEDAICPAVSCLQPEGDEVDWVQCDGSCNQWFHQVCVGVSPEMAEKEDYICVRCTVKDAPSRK
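Inhibition is measured as reduced NADH fluorescence generation from FDH coupling to formaldehyde release. Truncated KDM5BΔAP at 200 nM final acts on H3K4me3 peptide (12.5 µM in substrate mix) in pH 7.5 HEPES buffer with Tween-20, 30 min, room temperature.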
Hits are given with their value; – = inactive. This is one part of a sample in which hits are shown more often than they occur.

SMILES | KDM5B inh
CN(C)c1ccc(C(=O)N2CCN(c3nnc4ccccn34)CC2)cc1 | 17.8µM
Cc1ccc(C2=NC3(CCN(C(=O)c4ccc[nH]4)CC3)ON2)cc1 | –
CCOC(=O)c1cccc(NC(=O)c2ncoc2-c2ccc(OC)cc2)c1 | –
Cn1c(O)c(C2=Nc3ccccc3SC(c3ccc(O)cc3)C2)c(=O)[nH]c1=O (configuration not stated) | –
COc1ccc(-c2nccc3c(=O)cc(N4CCOCC4)oc23)cn1 | 35µM
O=C1NC2(CCN(C(=O)OCc3ccccc3)C2)N=C1c1ccccn1 (configuration not stated) | 25µM
CC(C)c1noc(-c2cccn3c(CNC(=O)c4ccccn4)nnc23)n1 | 25µM
CCOC(=O)c1c(C)[nH]c(C(=O)C(C)OC(=O)Cn2cc(C(F)(F)F)ccc2=O)c1C (configuration not stated) | –
O=C1NCN(Cc2ccc(Cl)cc2)C12CCN(Cc1cccc(C(F)(F)F)c1)CC2 | –
O=C(N[C@H]1CCN2C(=O)c3cc(-c4ccccc4)ccc3NC(=O)[C@H]12)c1cccs1 | –
CCCc1noc(-c2cccn3c(CNC(=O)Cc4c[nH]c5ccccc45)nnc23)n1 | 20µM
CC(=O)N1CCCN(Cc2nc(-c3cccc(Oc4ccccc4)c3)oc2C)CC1 | –
CC(=O)N1CCC(C(=O)N[C@H]2CCN3C(=O)N(c4ccc(OC(F)(F)F)cc4)C(=O)[C@@H]3C2)CC1 | –
CCCCCN(CCCCC)C(=S)Nc1cccc(Cl)c1 | –
O=C(NC1CCCCCCC1)c1ccncc1 | –
O=C(CN1CCN(Cc2cccs2)CC1)Nc1cccc2nsnc12 | –
Cc1nc2ccc(C(=O)OC(C)C(=O)NC(=O)NCc3ccccc3)cc2nc1C (configuration not stated) | –
O=C(NCc1ccc(Cl)nc1)c1cnn2c1CN(C(=O)OCc1ccccc1)CC2 | –
CCN(Cc1ccc(C(N)=O)cc1)Cc1cccs1 | –
COc1ccc(C(=O)NNC(=O)CC2Sc3ccccc3NC2=O)cc1 (configuration not stated) | –
COc1ccccc1C(=O)N1CCCN(c2cc(-c3ccc(Cl)cc3)[nH]n2)CC1 | –
Cc1ccc(NC(=O)COC(=O)c2nc(-c3ccccc3)oc2C)c(C)c1 | –
CSc1ccc(-c2ccc3c(c2)C(=O)N2CC[C@H](NC(=O)c4cccs4)C[C@H]2C(=O)N3)cc1 | 28.2µM
CCNC(=S)N/N=C(/C)c1ccccc1Br | –
N#Cc1ccc(S(=O)(=O)N2CCN(C(=O)c3cnn(Cc4ccccc4Cl)c3)CC2)cc1 | –
SMILES | KDM5B inh
Cc1ccc(NC(=O)CCn2ccn3nc4c(c3c2=O)CCCC4)c(F)c1 | –
Cc1noc(-c2ccc(OC(F)(F)F)cc2)c1C(=O)NCCCc1ccccc1 | –
O=C(NCc1nnc2ccc(-c3ccccc3)nn12)c1ccc(Cl)s1 | 22.4µM
NCCC(=O)Nc1cc(F)ccc1F | –
Cc1cccc(C)c1NC(=O)CSc1nnc2[nH]c(=O)c(Cc3ccccc3)nn12 | –
CC1CCN(CCCNC2CCCC2)CC1 | –
COc1ccc(Nc2nc(-c3ccc(OC)cc3)c(C)s2)cc1 | –
O=C(Cc1cccs1)N1CCSCC1 | –
Cc1cc(C)cc(C(=O)NCCn2ccn3nc(-c4ccc(C)cc4C)cc3c2=O)c1 | 22µM
Cc1ccccc1NC(=O)c1ccc2c(c1)CCCN2S(C)(=O)=O | –
Cc1cc(C)n(-c2nc3c(c(=O)n(CCc4ccccc4)c(=O)n3C)n2CC(C)C)n1 | –
O=C(NCCc1cccnc1)c1cccc(F)c1 | –
O=C(N/N=C/c1ccc(Cl)s1)c1ccc2ccccc2c1 | –
O=c1[nH]c(C2CCCN(Cc3ccccn3)C2)nn1-c1ccccc1 (configuration not stated) | 22.4µM
COCCNC(=O)c1cc(C2CC2)nc2onc(C3CCCN3)c12 (configuration not stated) | 56µM
CN[C@@H](CC(C)C)C(=O)N[C@H]1CCN2C(=O)c3cc(-c4ccc(OC)cc4OC)ccc3NC(=O)[C@@H]2C1 | –
CC1(C(=O)NC2CC3CC2C2CCCC32)CC1(Cl)Cl (configuration not stated) | –
COc1ccccc1N1CCN(c2ncncc2-c2nc(-c3ccccc3)no2)CC1 | –
COc1ccc(-c2nc3cnccn3c2NCCC(=O)Nc2ccc(C)cc2C)cc1 | 25µM
COc1ccc(C(C)NC(=O)c2noc(-c3ccc[nH]c3=O)n2)cc1OC (configuration not stated) | 32µM
COCc1c(C(=O)N2C[C@@H](COC)[C@H](c3ccncc3)C2)noc1C | –
Fc1ccc(NC(=S)N(Cc2ccccc2)Cc2ccccc2)cc1 | –
Cc1ccc(-c2nc(C3CC(=O)N(c4ccc(F)cc4)C3)no2)cc1 (configuration not stated) | –
COC(=O)NC1CCN(c2nc3ncccc3o2)CC1 | 35µM
O=[N+]([O-])c1ccc(N2CCCCC2)nc1 | –
SMILES | KDM5B inh
Cc1ccc(S(=O)(=O)N2CCC(C(=O)N3CCC(CCc4ccc(O)cc4)CC3)CC2)c(C)c1 | –
COc1cccc(Cc2nc3ccccc3nc2SCC(=O)Nc2cccc(OC)c2)c1 | –
COc1ccccc1-c1nc(S(=O)(=O)c2ccc3c(c2)OCCO3)c(NCCCN(C)C)o1 | –
Fc1ccc(OC2CN(Cc3cncs3)C2)cc1F | –
CN1CCN(CCNC(=O)CCn2ccc3cc(S(=O)(=O)N4CCCCC4)ccc32)CC1 | –
CCCOc1nccnc1NC1CCN(C(=O)C2CCCO2)CC1 (configuration not stated) | 25.1µM
Cc1ocnc1C(=O)N1CCC2(CC1)CN(CC(C)c1ccccc1)C(=O)O2 (configuration not stated) | –
CCCCOC(=O)C[N+](C)(C)C/C=C(/C)Cl | –
Cc1nn(Cc2ccccc2)c(C)c1[C@@H]1C=C[C@@H](NC(=O)c2ccc(F)c(Cl)c2)C1 | 28µM
COCCC(=O)N[C@@H]1CN(c2ccncn2)C[C@H]1CN(C)C | –
Cc1ccc(N2CCN(c3nc4c(S(=O)(=O)c5ccc(C)c(C)c5)nnn4c4ccccc34)CC2)c(C)c1 | –
CCOC(=O)c1c(NC(=O)C2CCCO2)sc(C(C)=O)c1C (configuration not stated) | –
O=C1Nc2ccccc2CNC12CCN(Cc1ccc(Cl)cc1)CC2 | –
CC(=O)Nc1c(C)noc1/C=C\c1ccc(C)c(S(=O)(=O)Nc2cc(C)ccc2C)c1 | –
Cc1ccccc1Oc1ccc(S(=O)(=O)N2CCCC2)cn1 | –
Cc1c(Br)c(C(F)(F)F)nn1C(C)C(=O)N1CCN2CCCC2C1 (configuration not stated) | –
O=C(/C=C/c1cccs1)c1cccc(O)c1 | –
O=C(CCc1c[nH]c2ccccc12)Nc1cccc(Cl)c1 | –
COc1ccc(-n2c(=O)c3c(n2Cc2ccccc2)CN(C(=O)COc2ccccc2)CC3)cc1 | –
C=C(Cl)CN1CCC(C(=O)NCCc2ccccc2F)CC1 | –
CC(=O)Nc1ccc(CNC(=O)c2sccc2C)cc1 | –
NCC(=O)N1CCCC2(Cc3ccccc3CN2C(=O)Cc2cccc(Cl)c2)C1 (configuration not stated) | –
CN1C(=O)CCC2(C(=O)O)CCCC=C12 (configuration not stated) | –
CCCN1CCCCC12Cc1ccccc1CN(C(=O)C1CCCC1)C2 (configuration not stated) | 50µM
COCCn1cncc1CNc1nc(C)nc2ncccc12 | –
Cc1cc(N2CCN(Cc3nc(C)no3)CC2)nc(C(C)C)n1 | –
Cc1nn2c(c1-c1ccccc1Oc1ccccc1)N(C(=O)COc1ccccc1)CCC2 | –
c1ccc2c(c1)OCC(CSc1nnnn1C1CCCC1)O2 (configuration not stated) | –
